# Reference: the supplement of paper PMC8728848
# Only a selection was taken, and the strongest signals are over-represented in it overall.
# B1: PX14375C-bth-509-28-509 (Bacteroides thetaiotaomicron) (protein)
# chain: RSPQGQFTEDDNPNALVNGKIYNVYTMMRSFDITAGTPAIAIHYLRSEDSEKGSIPSDGSDVAEMYDDFLYTPTNGLLGSYWGKNYAIIYQCNDILDAIAEKETAGQTETEDIINKGEASFFRAYCYFNLVRAFGEVPLVTYKINDASEANIPKTTADKIYEQIDTDLKTAEESLPETWSTEYTGRLTWGAARSLHARTYMMRSDWDNMYKASTDVINKGLYNLKTPYNEIFTDDGENSGGSIFELQCTATAALPQSDVIGSQFCEVQGVRGAGQWDLGWGWHMATQLMADAYETGDPRKNATLLYFRKTDDEPITPENTNEPYGESPISPAMGAYFNKKAYTDPALRKEYTNKGFWVNIRLIRYSDVVLMAAEAANEKNIPGEAVDYLEMVRARARGTNTNILPKITTNDQGELREAIRHERRVELGLEPDRFYDLVRWGIASEVLHAAGKVNYQDKNALLPLPQSEIDKSKGVLVQNPDY
# Assays:
# Assay in all cases: glycan array binding signal (z-score within array); higher = stronger binding
# Settings in all cases: glycan notation: IUPAC condensed, linker removed
# [1] = target: Fuc(a1-2)Gal(b1-3)[Fuc(a1-4)]GlcNAc
# Procedure, shortened: (§1)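 The Consortium for Functional Glycomics database supplied 3228 glycan arrays, of which those lacking an available protein sequence were dropped. The binding signal, a within-array Z-score, was averaged across arrays of the same protein sequence and across linkers. Negative scores can be read as non-binding.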
# Fuc(a1-2)[Gal(a1-3)]Gal = target: Fuc(a1-2)[Gal(a1-3)]Gal
# Procedure, shortened: as §1
# [2] = target: Fuc(a1-2)[Gal(a1-3)]Gal(b1-4)Glc
# Procedure, shortened: as §1
# [3] = target: Fuc(a1-2)[GalNAc(a1-3)]Gal(b1-3)GalNAc(a1-3)[Fuc(a1-2)]Gal(b1-4)GlcNAc
# Procedure, shortened: as §1
# [4] = target: Fuc(a1-2)[GalNAc(a1-3)]Gal(b1-3)GalNAc(b1-3)Gal(a1-4)Gal(b1-4)Glc
# Procedure, shortened: as §1
# [5] = target: Fuc(a1-2)[GalNAc(a1-3)]Gal(b1-3)GlcNAc(b1-2)Man(a1-3)[Fuc(a1-2)[GalNAc(a1-3)]Gal(b1-3)GlcNAc(b1-2)Man(a1-6)]Man(b1-4)GlcNAc(b1-4)[Fuc(a1-6)]GlcNAc
# Procedure, shortened: as §1
# [6] = target: Fuc(a1-2)[GalNAc(a1-3)]Gal(b1-4)GlcNAc(b1-6)GalNAc
# Procedure, shortened: as §1
# Gal(a1-3)Gal(b1-3)GlcNAc = target: Gal(a1-3)Gal(b1-3)GlcNAc
# Procedure, shortened: as §1
# Gal(a1-3)Gal(b1-4)Glc = target: Gal(a1-3)Gal(b1-4)Glc
# Procedure, shortened: as §1
# [7] = target: Gal(a1-3)Gal(b1-4)GlcNAc(b1-2)Man(a1-3)[Gal(a1-3)Gal(b1-4)GlcNAc(b1-2)Man(a1-6)]Man(b1-4)GlcNAc(b1-4)GlcNAc
# Procedure, shortened: as §1
# [8] = target: Gal(a1-3)Gal(b1-4)[Fuc(a1-3)]GlcNAc(b1-2)Man(a1-3)[Gal(a1-3)Gal(b1-4)[Fuc(a1-3)]GlcNAc(b1-2)Man(a1-6)]Man(b1-4)GlcNAc(b1-4)GlcNAc
# Procedure, shortened: as §1
# Gal(a1-3)GalNAc = target: Gal(a1-3)GalNAc
# Procedure, shortened: as §1
# [9] = target: Gal(a1-3)[Gal(a1-4)]Gal(b1-4)GlcNAc
# Procedure, shortened: as §1
# [10] = target: Gal(a1-4)Gal(b1-4)GlcNAc(b1-2)Man(a1-3)[Gal(a1-4)Gal(b1-4)GlcNAc(b1-2)Man(a1-6)]Man(b1-4)GlcNAc(b1-4)GlcNAc
# Procedure, shortened: as §1
# [11] = target: Gal(a1-4)Gal(b1-4)GlcNAc(b1-3)Gal(b1-4)Glc
# Procedure, shortened: as §1
# Gal(b1-3)Gal(b1-4)GlcNAc = target: Gal(b1-3)Gal(b1-4)GlcNAc
# Procedure, shortened: as §1
# Gal(b1-3)GlcNAc = target: Gal(b1-3)GlcNAc
# Procedure, shortened: as §1
# [12] = target: Gal(b1-3)GlcNAc(b1-3)Gal(b1-4)GlcNAc
# Procedure, shortened: as §1
# [13] = target: Gal(b1-3)GlcNAc(b1-3)Gal(b1-4)[Fuc(a1-3)]GlcNAc(b1-6)[Gal(b1-3)GlcNAc(b1-3)]Gal(b1-4)Glc
# Procedure, shortened: as §1
# [14] = target: Gal(b1-3)[Fuc(a1-4)]GlcNAc(b1-2)Man(a1-3)[Gal(b1-3)[Fuc(a1-4)]GlcNAc(b1-2)Man(a1-6)]Man(b1-4)GlcNAc(b1-4)[Fuc(a1-6)]GlcNAc
# Procedure, shortened: as §1
# Gal(b1-4)Glc6S = target: Gal(b1-4)Glc6S
# Procedure, shortened: as §1
# [15] = target: Gal(b1-4)GlcNAc(a1-6)Gal(b1-4)GlcNAc
# Procedure, shortened: as §1
# [16] = target: Gal(b1-4)GlcNAc(b1-2)Man(a1-3)[Gal(b1-4)GlcNAc(b1-2)Man(a1-6)]Man(b1-4)GlcNAc(b1-4)GlcNAc
# Procedure, shortened: as §1
# [17] = target: Gal(b1-4)GlcNAc(b1-2)[Gal(b1-4)GlcNAc(b1-4)]Man(a1-3)[Gal(b1-4)GlcNAc(b1-2)[Gal(b1-4)GlcNAc(b1-6)]Man(a1-6)]Man(b1-4)GlcNAc(b1-4)GlcNAc
# Procedure, shortened: as §1
# [18] = target: Gal(b1-4)GlcNAc(b1-3)Gal(b1-3)GalNAc
# Procedure, shortened: as §1
# [19] = target: Gal(b1-4)GlcNAc(b1-3)Gal(b1-4)GlcNAc(b1-2)Man(a1-3)[Gal(b1-4)GlcNAc(b1-3)Gal(b1-4)GlcNAc(b1-2)Man(a1-6)]Man(b1-4)GlcNAc(b1-4)GlcNAc
# Procedure, shortened: as §1
# [20] = target: Gal(b1-4)GlcNAc(b1-3)Gal(b1-4)GlcNAc(b1-2)[Gal(b1-4)GlcNAc(b1-3)Gal(b1-4)GlcNAc(b1-6)]Man(a1-6)[Gal(b1-4)GlcNAc(b1-3)Gal(b1-4)GlcNAc(b1-2)Man(a1-3)]Man(b1-4)GlcNAc(b1-4)[Fuc(a1-6)]GlcNAc
# Procedure, shortened: as §1
binder,measurement,setting,value
B1,glycan array binding signal (z-score),[1],-0.397
same,glycan array binding signal (z-score),Fuc(a1-2)[Gal(a1-3)]Gal,-0.193
same,glycan array binding signal (z-score),[2],0.04
same,glycan array binding signal (z-score),[3],-0.112
same,glycan array binding signal (z-score),[4],-0.355
same,glycan array binding signal (z-score),[5],-0.19
same,glycan array binding signal (z-score),[6],3.04
same,glycan array binding signal (z-score),Gal(a1-3)Gal(b1-3)GlcNAc,-0.256
same,glycan array binding signal (z-score),Gal(a1-3)Gal(b1-4)Glc,-0.196
same,glycan array binding signal (z-score),[7],0.762
same,glycan array binding signal (z-score),[8],1.41
same,glycan array binding signal (z-score),Gal(a1-3)GalNAc,-0.254
same,glycan array binding signal (z-score),[9],2.55
same,glycan array binding signal (z-score),[10],-0.374
same,glycan array binding signal (z-score),[11],-0.341
same,glycan array binding signal (z-score),Gal(b1-3)Gal(b1-4)GlcNAc,-0.316
same,glycan array binding signal (z-score),Gal(b1-3)GlcNAc,-0.186
same,glycan array binding signal (z-score),[12],-0.144
same,glycan array binding signal (z-score),[13],-0.581
same,glycan array binding signal (z-score),[14],0.351
same,glycan array binding signal (z-score),Gal(b1-4)Glc6S,0.533
same,glycan array binding signal (z-score),[15],-0.071
same,glycan array binding signal (z-score),[16],6.16
same,glycan array binding signal (z-score),[17],1.28
same,glycan array binding signal (z-score),[18],-0.287
same,glycan array binding signal (z-score),[19],4.35
same,glycan array binding signal (z-score),[20],12.3
